# Test results reported in PubChem BioAssay (NCI).
# About 79,000 compounds went through this panel and 15% of them were active in at least one assay; those are over-represented in the sample as a whole. A number with no mark means an inactive call. Activity calls are given as the source filed them. Cut-off read from the data, not from the text of the source: active = growth inhibition above about 70%; inactive = the rest. Where a SMILES comes first, the peptide text is derived from it. Bridges are numbered along the chain shown (N, C = ends).
# Legend:
# [1] = NCI Yeast Anticancer Drug Screen. Data for the rad50 strain (AID 155);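 note: 0% = growth of vehicle-only cultures of the same strain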; conditions: S. cerevisiae rad50 strain growth inhibition; at 50.0 µM; active compounds read high
# How it was run: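 Compounds were tested on a yeast strain with an engineered DNA damage repair alteration; the reported value is growth inhibition normalised to vehicle treatment.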
# [2] = NCI Yeast Anticancer Drug Screen. Data for the mec2-1 strain (AID 157); conditions: S. cerevisiae mec2-1 strain, at 50.0 µM, active compounds read high
# How it was run: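 Growth inhibition is read against vehicle-treated controls after compound exposure of the mec2-1 yeast strain, which is defective in DNA damage repair or cell cycle control.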
# [3] = NCI Yeast Anticancer Drug Screen. Data for the sgs1 mgt1 strain (AID 161);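 note: 0% = growth of cultures given vehicle only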; conditions: S. cerevisiae sgs1 mgt1 strain, at 50.0 µM, active compounds read high
# How it was run: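 Growth of a repair-deficient yeast mutant was monitored after compound treatment and expressed as inhibition relative to vehicle-treated cultures.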
# [4] = NCI Yeast Anticancer Drug Screen. Data for the cln2 rad14 strain (AID 165);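 note: 0% = growth equal to vehicle treated cultures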; conditions: S. cerevisiae cln2 rad14 strain, at 50.0 µM, active compounds read high
# How it was run: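 Growth inhibition, relative to vehicle-treated controls, is the read-out. The test organism is a yeast strain with defined genetic alterations, cln2 rad14.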
# [5] = NCI Yeast Anticancer Drug Screen. Data for the bub3 strain (AID 167); conditions: S. cerevisiae bub3 mutant strain, at 50.0 µM, active compounds read high
# How it was run: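 Growth of a checkpoint-deficient yeast mutant is measured after compound exposure. Values represent inhibition relative to vehicle.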
# [6] = NCI Yeast Anticancer Drug Screen. Data for the mlh1 rad18 strain (AID 175); conditions: S. cerevisiae mlh1 rad18 strain growth inhibition; at 50.0 µM; active compounds read high
# How it was run: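 Cells of a genetically altered yeast strain, deficient in DNA damage repair, were treated with compound. Their growth was then compared with that of vehicle-treated cultures to give inhibition.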
Compound,growth inhibition [1] [%],growth inhibition [2],growth inhibition [3],growth inhibition [4],growth inhibition [5],growth inhibition [6]
CCOC(=O)CNC(=O)C(=[N+]=[N-])C(=O)COc1ccc(Cl)cc1Cl,3.4,-9%,18.1%,-18.3%,19.4%,-5.05%
Cc1ccc(S(=O)(=O)Oc2c(Br)cc(-c3ccccc3)cc2Br)cc1,27.9,3.4%,13.5%,6.65%,-12.4%,18.6%
CCN(CC)COC(=O)C(C)(C)C,-13.1,10.6%,-12.9%,-35%,-9.25%,-4.2%
CC(=NNC(=S)Nc1ccccc1)c1cccc(C(C)=NNC(=S)Nc2ccccc2)n1,-7.4,-7.55%,-0.8%,2.65%,-2.3%,6.4%
N#Cc1ccccc1-c1ccccc1/C=C/C(=O)O,-20.4,-5.9%,-9.5%,11.8%,-8%,12.4%
CC(C)(C)NC(=O)C12C3C4C1C1C2C3C41C(=O)NC(C)(C)C (configuration not stated),-19.3,-9%,-15.9%,-39.7%,-26.1%,-19.5%
Nc1cc(Cl)c(N)c(Cl)c1,1.8,-21.6%,-9.65%,14.1%,-19.4%,-0.9%
CC(=O)ONc1nc(C)c(CCC2OCCO2)c(SC(=N)N)n1,28.9,27.2%,30%,14.9%,-1.7%,38.2%
O=c1onc2n1-c1cc(Cl)ccc1C(=S)N1CSCC21 (configuration not stated),1,8.15%,13.5%,5.4%,2.5%,11.6%
Cc1ccc(S(=O)(=O)/C(=C/c2ccccc2)CC(=O)c2ccccc2)cc1,9.05,6.55%,-22.1%,-18.4%,11.1%,17%
CN(C)S(=O)(=O)c1ccc(Nc2ccc(O)c3c2C(=O)c2c([N+](=O)[O-])ccc(O)c2C3=O)cc1,54.9,13.4%,-31.9%,-8.3%,-27.8%,26.1%
C[C@@H]1C[C@H](C)OC(CO)O1 (some centres not stated) (tested in a mixture with another compound),13.4,-1.3%,0.25%,12.2%,-12.6%,19.3%
C/C=C/C(C/C=C(\C)CO[Si](C)(C)C(C)(C)C)O[Si](C)(C)C(C)(C)C (configuration not stated),1.1,-14.5%,-6.45%,-8.45%,4.9%,2.95%
N#CC1(C#N)C(c2ccccc2)C1(C#N)C(N)=O (configuration not stated),-13.2,11.4%,-22.9%,-20.6%,-6.7%,-27.5%
CCCC(=O)C1=C(O)C(CC2=C(O)C(C)(C)C(=O)C(C(=O)CCC)=C2O)=C(O)C(C)(C)C1=O,26.3,-12.4%,-2.5%,1%,-0.15%,1.3%
CC1(C)CN2C(c3ccccc3)=NN(c3ccccc3)C2(C)C1 (configuration not stated),-5.85,-18.4%,20.9%,-23.1%,50.4%,6.15%
CCOC(=O)/C(C#N)=C/c1ccc(-c2cc(C(F)(F)F)cc(C(F)(F)F)c2)o1,-17.9,-7%,-8%,-15.4%,-2.5%,-0.8%
Nc1nc(N)nc(C2CC3C=CC2C3)n1 (configuration not stated),-1.55,-13.9%,-4.4%,-10%,2.1%,-0.95%
CCC(SC)C(=O)c1ccccc1 (configuration not stated),-7.55,-11.6%,0.5%,-12.4%,-33.8%,-12.8%

Compound,growth inhibition [1] [%],growth inhibition [2],growth inhibition [3],growth inhibition [4],growth inhibition [5],growth inhibition [6]
CC(C)(C#N)CCCCC(C)(C)C#N,3.1,0.7%,1.2%,11.8%,12.4%,3.8%
CCCCCCCCCCOC(=O)C(C)O (configuration not stated),8.4,2.95%,5.35%,5.55%,-16.3%,-4.75%
Cc1cccc(NC(=O)NC(O)C(Cl)(Cl)Cl)c1 (configuration not stated),1.65,-3.35%,-6.25%,-43%,-16.6%,0.95%
CCOC(=O)CCCCCSc1n[nH]c(=O)[nH]c1=O,-7.5,-11%,-21.9%,5.75%,6.15%,-4.2%
CCOC(=O)C1Oc2ccccc2O1,11.8,-14.6%,-7%,-41.1%,-13.1%,-10.8%
O=[N+]([O-])c1ccc(N=Nc2c(O)c3ccccc3c3ccccc23)c([N+](=O)[O-])c1,46.6,10.3%,27.9%,25.9%,6.1%,23.2%
CC(=O)c1cc2c(cc1C)C(C(C)C)CCC2(C)C (configuration not stated),3.75,-14.6%,6.55%,-18.8%,41.7%,6.85%
COc1ccc2nc(C)cc(N=[N+]=[N-])c2c1,-34.6,1.45%,-16.5%,-46.5%,8.55%,10.6%
Cc1ccc(SSCC(O)C(O)CSSc2ccc(C)cc2)cc1 (configuration not stated),11.6,-18.6%,-30.6%,21.8%,-5.6%,10.1%
CN(CC(=O)C(O)C(O)C(O)CO)c1ccccc1 (configuration not stated),-10.4,-8.75%,-7.6%,-16.1%,-2.6%,-9.7%
NC(=S)N/N=C\CC(O)(C(F)(F)F)C(F)(F)F,-16.7,-19.2%,-7.45%,0.5%,7.1%,-2.3%
CCOC(=O)C1CSSCC(N)C(=O)N1 (stereo not drawn) (H-Cys-Cys-OEt; disulfide 1-2; configuration not given here),5.65,-1.25%,-11.6%,-48.8%,-11.6%,4.7%
O=C(Nc1ccccc1)OC1CCCC12CC2 (configuration not stated),8.7,4.9%,-16.1%,-4.8%,-2.25%,23.1%
N#CC1CNCCC1=N (configuration not stated),-5.75,-3.2%,13.4%,-1.1%,-1.55%,-6.8%
COC(=O)C1c2ccoc2CC2C1C(O)C(O)C1C(C)(C)CCCC21C (configuration not stated),57.5,88.6% (active),77.8% (active),72% (active),81.6% (active),92.5% (active)
CC(C)N(Cc1ccccc1)C(=O)Nc1ccc(Cc2ccc(NC(=O)N(Cc3ccccc3)C(C)C)cc2)cc1,-0.7,-12.3%,0.35%,18.4%,-10.1%,-8.3%
CCO/N=C(/CNC(=O)Oc1ccccc1)c1ccccc1,3.15,0.75%,-4.05%,28%,37.4%,9.45%
Cc1ccc(S(=O)(=O)Oc2c(Cl)c(Cl)c(Cl)c(Cl)c2Cl)cc1,-9.5,-10.1%,2.2%,-15.3%,9.5%,5%
